TMEM16A act – mouse TMEM16A channel activation, primary screen; Q8BHY3; HEK293 TMEM16A/YFP-H148Q/I152L, iodide quench fluorescence; active compounds read low; B-score at 10 µM; hit rate 0.3% among 340,000;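 active = fluorescence-ratio B-score plate-corrected deviation score at least 3 library SD below zero, with starting fluorescence score within 5 deviations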;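 note: channel opened by trigger with iodide after compound preincubation; score built on the fluorescence ratio of max minus min over baseline; more negative score means more quench and so TMEM16A activation or potentiation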
Jurkat NFkB inh – inhibitors of the PMA/ionomycin-induced NF-kB reporter in Jurkat cells. PMA/ionomycin-induced NF-kB luciferase reporter, luminescence. inhibition, % at 4 µM. hit rate 0.53% among 330,000. AID 435003; in the data active = inhibition above about 50%
aSyn UTR inh – 5' untranslated region of α-synuclein, MLPCN primary screen; hit rate 0.82% among 300,000; alpha-synuclein 5'UTR reporter, inhibitor activity; AID 1813; inhibition, % (tested at 7.5 µM); in the data active = inhibition above about 60%;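 note: H4 neuroglioblastoma cells stably carrying SNCA 5'UTR luciferase fusion; 0% = DMSO wells and 100% = positive control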
TMEM16A inh – mouse TMEM16A channel inhibition, primary screen. Q8BHY3. HEK293 TMEM16A/YFP iodide influx fluorescence, ionomycin. normalized B-score (activity score, 25-100; higher = stronger inhibition) at 10 µM. hit rate 1.2% among 310,000. AID 588511;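 active = ratio plate-corrected score three or more library SD toward inhibition, starting fluorescence score within five deviations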;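 note: score derived from kinetic fluorescence span divided by baseline fluorescence per well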
697 NFkB inh – inhibitors of the PMA/ionomycin-induced NF-kB reporter in 697 B cells. 697 B-cell NF-kB luciferase reporter, 16 h. AID 435022. inhibition, % at 4 µM. hit rate 0.33% among 330,000; in the data active = inhibition above about 35%
KLF5 inhibitor – kruppel-like factor 5 inhibition; DLD-1 KLF5 promoter-luciferase reporter, luminescence; inhibition, % at 5 µM; hit rate 0.23% among 290,000; AID 1700;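 active = inhibition above a per-plate limit of that plate's mean compound inhibition plus 3 SD, cut at about 60% in these data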;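 note: 0% = DMSO wells and 100% = LY294002 at 200 µM; higher means less KLF5 promoter-driven luciferase light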
The depositor's hits bear a star; i = inactive; . = no result given. An excerpt weighted towards active compounds, which were near 2.5% of everything screened.

SMILES	TMEM16A act	Jurkat NFkB inh	aSyn UTR inh	TMEM16A inh	697 NFkB inh	KLF5 inhibitor
CCCN(C(=O)CSCc1ccc(Cl)cc1)c1c(N)n(Cc2ccccc2)c(=O)[nH]c1=O	i	15	16	i	0	.
CSc1cccc(NC(=O)C2CCCN(S(=O)(=O)c3cnc[nH]3)C2)c1 (stereo unspecified)	-12*	.	.	.	.	-14
O=C(NCc1ccccn1)c1ccco1	i	-5	4	i	2	-7
COc1ccc(CNC(=O)CN2C(=O)c3ccc([N+](=O)[O-])cc3C2=O)cc1	i	-8	1	i	15	2
C(C#CCCCCCCCCC[n+]1ccccc1)#CCCCCCCCCC[n+]1ccccc1	i	.	73*	i	.	46
COc1ccc(S(=O)(=O)Nc2cccc3c2O[C@H](CN(C)S(=O)(=O)c2cccs2)[C@@H](C)CN([C@H](C)CO)C3=O)cc1	i	6	.	.	-16	.
CC(C)(C)C(=O)NC(=S)NNC(=O)C(c1ccccc1)c1ccccc1	i	2	39	100*	-6	-4
O=C(Cc1nnc(NC(=O)c2cccc([N+](=O)[O-])c2)s1)NCc1ccccc1	i	2	1	i	-12	-12
CC(=O)c1ccc(NC(=S)NC(C)c2ccc(Cl)cc2Cl)cc1 (stereo unspecified)	i	8	-15	100*	-7	6
COCCN(CCOC)C(=O)c1ccc(CSc2nc3ccccc3s2)cc1	i	-14	-42	25*	-19	-22
CS(=O)(=O)N1CCc2cc(S(=O)(=O)Nc3ccc4oc5c(c4c3)CCCC5)ccc21	i	16	19	25*	-11	-21
Cc1ccc(-n2nc3c(=O)n(CCCC(=O)NCc4ccc(Cl)cc4)nc(C)c3c2C)cc1	i	16	62*	i	-7	1
Cc1ccc(CNS(=O)(=O)c2ccc3c(c2)n(C)c(=O)n3C)cc1	i	8	-6	i	-5	-13
O=C(CSc1nnc(Cn2nnc3ccccc32)o1)N(Cc1ccc(Cl)cc1)c1ccccc1	i	22	0	100*	-22	-1
CCC(c1nnnn1Cc1cccs1)N1CCN(c2nc3ccccc3s2)CC1 (stereo unspecified)	i	-3	-12	i	-28	2
COc1ccc(NS(=O)(=O)c2cccc(NC(=O)COc3ccccc3[N+](=O)[O-])c2)cc1	i	1	.	.	-22	.
CC1(C)CC(N=c2cc(-c3ccccc3)oc3ccc(Cl)cc23)CC(C)(C)N1	i	.	99*	.	.	-45
COc1ccccc1N1CCN(C(=O)CSc2nc3ccccc3[nH]2)CC1	i	-4	-12	25*	-25	-21
O=C1CC(c2cccc([N+](=O)[O-])c2)c2cc3c(cc2N1)CCC3 (stereo unspecified)	i	25	32	i	2	-19
O=C(N/N=C/c1cn(Cc2ccccc2)c2ccccc12)c1cc(O)cc(O)c1	i	7	62*	i	8	-18
CC(Sc1ncnc2c1cnn2-c1ccccc1)C(=O)NCC1CCCO1 (stereo unspecified)	i	-10	-19	i	-19	6
CCCCN(C(=O)c1ccc(S(=O)(=O)N(C)C)cc1)c1nc2ccccc2s1	-9*	-13	15	i	1	-27
CCC(=O)Nc1nonc1-c1nc2ccccc2n1Cc1cccc2ccccc12	i	44	67*	i	-6	-3
Cc1ccc(S(=O)(=O)/N=C2\C=C(NS(=O)(=O)c3ccccc3)C(=O)c3ccccc32)c(C)c1	i	.	.	.	.	.
Cc1ccc(C(=O)N2C(=O)C(c3ccccc3)Oc3ccccc32)cc1 (stereo unspecified)	i	-33	93*	i	-8	7
SMILES	TMEM16A act	Jurkat NFkB inh	aSyn UTR inh	TMEM16A inh	697 NFkB inh	KLF5 inhibitor
c1ccc(CNCCC(Cc2ccccc2)c2ccco2)cc1 (stereo unspecified)	i	22	-34	i	6	7
CCN(C(=O)COC(=O)c1cccc(S(=O)(=O)N(C)C)c1)c1c(N)n(Cc2ccccc2)c(=O)[nH]c1=O	i	.	.	.	.	.
CCN1CCN(Cc2ccc(NC(=O)c3ccc(C)c(/C=C/c4cnc(Nc5cc(N6CCNCC6)nc(C)n5)cn4)c3)cc2C(F)(F)F)CC1	i	-72	110*	i	12	-7
COc1cc2c(c(OC)c1OC)C(c1ccc(C)cc1)CC(=O)O2 (stereo unspecified)	i	.	.	.	-23	.
COc1cc(/C=C(\C#N)c2nc3ccccc3s2)cc([N+](=O)[O-])c1O	-16*	-4	-40	.	-18	-10
COc1cccc(NC(=O)Nc2nnc(CC(=O)NCc3ccccc3)s2)c1	-4.9*	11	6	i	29	-36
Cc1cc(C)c2c(=O)n(CC(=O)NCCCN3CCN(c4ccccc4F)CC3)sc2n1	.	11	9	100*	21	0
O=C(O)C1OC(C(=O)O)C(C(=O)O)C1C(=O)O (stereo unspecified)	i	.	.	.	.	.
Cc1cc(C)c(S(=O)(=O)c2cccc(C)c2C)c(=O)[nH]1	i	-11	5	i	0	23
C#CCOCCOCCOCCNc1nc(N2CCN(C(=O)CCCCCCCCCCNC(=O)[C@H]([C@@H](C)CC)n3cc(CCCCN=C(N)N)nn3)CC2)nc(N2CCN(C(=O)CCCCCCCCCCNC(=O)[C@H](CO)n3cc(CCCCCN)nn3)CC2)n1	-20*	-7	.	100*	-20	.
CC(C)(C)OC(=O)N1CCC[C@H]1C(=O)OCC(=O)Nc1cc(S(C)(=O)=O)ccc1Cl	i	-2	.	.	11	.
O=S(=O)(c1ccc(F)cc1)c1snnc1-c1ccccc1	i	.	-76	i	.	20
Fc1ccc(C(CCCn2nnc(-c3cccnc3)n2)c2ccc(F)cc2)cc1	i	15	-103	100*	-5	-11
C=CCOc1c(Cl)cc(C(=S)N2CCCC2)cc1OCC	i	10	-95	i	-2	9
Cc1nnc(SCc2nnc(-c3ccccc3Br)o2)s1	-7.9*	2	-37	i	1	-57
O=C(CCCOc1ccccc1)N1CCCCC1	i	-60	71*	i	-129	-44
COc1cc2nc(Nc3ccc(C)c(Cl)c3)nc(N)c2cc1OC	i	38	99*	i	-13	-55
COC(=O)[C@@]12CCCCN1[C@H](c1ccc(-c3ccc4c(c3)OCO4)c(OC)c1)[C@@H]1C(=O)N(C)C(=O)[C@@H]12	i	-13	.	i	-14	.
CCCCC(=O)Nc1cnc(NC(=O)c2cccs2)cc1C	i	-63	-127	i	-65	-101
CC1Sc2ccc(S(=O)(=O)CCC(=O)N(C)Cc3ccccc3)cc2NC1=O (stereo unspecified)	i	7	16	i	1	8
CS(=O)(=O)c1ccccc1C(=O)Nc1ccccc1Cc1ccccc1	i	-14	-11	i	-23	-4
O=C(N/N=C/c1cn(-c2ccccc2)nc1-c1cc2ccccc2o1)c1cccnc1	i	-122	23	i	-93	-29
Cc1ccc(C(C)C)c(OCc2ccc(C(=O)N/N=C/c3ccc(O)cc3O)cc2)c1	i	.	96*	i	.	47

Screening data from PubChem.
